The values below come from PubChem BioAssay (NCI).

The panel holds about 83,000 compounds, 20% with a hit somewhere; the sample as a whole holds those more often.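 Activity criterion: percent growth below 10, measured after cells in 96-well plates were exposed to a single compound concentration for 48 hours.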 A number with no mark means an inactive call. Active and inactive are the calls of the source.

The first assay has as its system HT29 colon. The assay can be described thus: NCI-60 one-dose screen, 48 h (100 = growth as untreated, 0 = no growth, -100 = all killed). To be noted: 10 µM unless noted.
As to `C=C(C)[C@@H]1CC[C@]2(CN)CC[C@]3(C)[C@H](CC[C@@H]4[C@@](C)(CCCN)[C@H](C(=C)C)CC[C@]43C)[C@@H]12`, the growth was 17.9%. The same measure, in the same setting: in the case of `Nc1ccccc1NC(=O)c1ccc(CN2CCC/C(=C\c3ccccn3)C2=O)cc1` it was 13.8%. `O=c1c2sc3ncc(Br)cc3c2ncn1-c1cccc(Cl)c1`: the growth was 71.5%. For the molecule `CCN1CCN(C(=O)[C@]23CCC(C)(C)C[C@@H]2C2=CC[C@@H]4[C@@]5(C)C/C(=C/c6ccncc6)C(=O)C(C)(C)[C@@H]5CC[C@@]4(C)[C@]2(C)CC3)CC1`, the growth is -39.8% (active). In the case of `Cc1ccc(-c2nc([P+](c3ccccc3)(c3ccccc3)c3ccccc3)c(N3CCOCC3)o2)cc1`, the growth is -0.839% (active). Turning to `CCCCn1c(-c2ccc(O)cc2)cn2c3c(=O)[nH]c(=O)n(C)c3nc12`, the growth is 77.6%.

Consider `CN(C)CCCC1(c2ccc(F)cc2)OCc2cc(-c3ccc(C(F)(F)F)nc3)ccc21` (centres undefined), for which the growth is 64.8%.

As for `Nc1c2c(nc3ccc(Cl)cc13)CC(c1ccc(O)cc1)CC2=O` (centres undefined), the growth was 101%. For the molecule `N#Cc1c(-c2ccco2)nc2c(c(-c3ccccc3)nn2-c2ccccc2)c1-c1ccc(O)cc1`, the growth is 30.2%. On to `COc1ccc(OC)c(-c2c(C#N)c(-c3ccco3)nc3c2c(-c2ccccc2)nn3-c2ccccc2)c1`, for which the growth was 105%. On to `N#CC1=C(N)Oc2c(c(N)nn2-c2ccccc2)C1c1ccc(Cl)cc1` (centres undefined), for which the growth was 107%. Take `O=C(O)c1cccc2c1Cc1cc([N+](=O)[O-])ccc1-2`: the growth was 112%. The same measure, in the same setting: in the case of `CCN1CCN(C(=O)[C@]23CCC(C)(C)C[C@H]2C2=CC[C@@H]4[C@@]5(C)CC/C(=N/O)C(C)(C)[C@@H]5CC[C@@]4(C)[C@]2(C)CC3)CC1` it was 28.3%; in that of `Cc1ccc(NC2CC(=O)N(c3c(C)cc(C)cc3C)C2=O)c(C)c1` (centres undefined), 106%; in that of `NCCNc1nc(-c2ccccc2)nc2nc(-c3ccccc3)oc12`, 71.6%.

As to `CCCCCC1CCCCN1C(=O)OCC` (centres undefined), the growth was 101%. Same read-out and setting: in the case of `COc1ccc(-c2cc(/C=C/C(=O)c3ccc(N)cc3)[nH]n2)cc1` it was 10.4%. As for `COc1ccc2nc(-c3cc(-c4cc(OC)c(OC)c(OC)c4)n[nH]3)[nH]c2c1`, the growth is 42.7%. Regarding `COc1ccc(/C=C(\C#N)c2cc3ccccc3n2S(C)(=O)=O)cc1`, the growth is 102%.

For the molecule `CC1c2ccccc2N(S(=O)(=O)c2ccccc2)C1C` (centres undefined), the growth is 67.8%. Take `CC1(C)CC[C@]2(C(=O)NCCNCCN)CC[C@]3(C)C(=CC[C@@H]4[C@@]5(C)CCC(=O)C(C)(C)[C@@H]5CC[C@]43C)[C@@H]2C1`: the growth was -2.78% (active). As for `C=C(C)[C@@H]1CC[C@]2(C)[C@H](CC[C@@H]3[C@H]4[C@H]5OC[C@@]4(CCC5(C)C)CC[C@]32C)[C@@]1(C)CCCN`, the growth was 6.05% (active). Consider `COc1cc2nc(Cl)nc(Nc3cccc(C(=O)/C=C/c4ccc(F)cc4)c3)c2cc1OC`, for which the growth was 16.1%.

Take `CC[C@H](CC[C@@H](C)[C@H]1CC[C@H]2[C@@H]3/C(=C/c4cccnc4)C(=O)C4=CC(=O)CC[C@]4(C)[C@H]3CC[C@]12C)C(C)C`: the growth was 81.4%. Same read-out and setting: to `COc1ccc(CCN2C(=O)C(C)(C)SC2=S)cc1OC` belongs 105%; to `C=C(C)[C@@H]1CC[C@]2(C(=O)N3CCN(C)CC3)CC[C@]3(C)[C@H](CC[C@@H]4[C@@]5(C)C/C(=C/c6ccc(C(F)(F)F)cc6)C(=O)C(C)(C)[C@@H]5CC[C@]43C)[C@@H]12`, 95.7%. With `Cc1nc([P+](c2ccccc2)(c2ccccc2)c2ccccc2)c(Sc2sc(-c3ccccc3)nc2[P+](c2ccccc2)(c2ccccc2)c2ccccc2)o1`, the growth was 4.54% (active). `O=C1NC(=Nc2ccc(S(=O)(=O)Nc3nccs3)cc2)S/C1=C\c1coc2ccccc2c1=O`: the growth is 97.6%.

As to `Cc1ccc(Sc2sc(-c3ccccc3)nc2[P+](c2ccccc2)(c2ccccc2)c2ccccc2)cc1`, the growth was 3.9% (active).

As for `Clc1ccccc1-c1nc(Nc2nc3ccccc3s2)nc(C(Cl)(Cl)Cl)n1`, the growth was 13.1%.

A further assay deals with SNB-75 CNS. Described as above. As to conditions: 10 µM unless noted.
As to `O=C1/C(=C\c2ccc(Br)o2)SC(=S)N1CCc1ccc(O)cc1`, the growth is 65.6%. As to `N#CC1=C(N)Oc2ccc3ccccc3c2C1c1ccccc1` (centres undefined), the growth is -16.3% (active). On to `N#CC1=C(N)Oc2ccc3ccccc3c2C1c1ccccc1Cl` (centres undefined), for which the growth is -2.04% (active). Consider `CCSc1sc(-c2ccc(C)cc2)nc1[P+](c1ccccc1)(c1ccccc1)c1ccccc1`, for which the growth was -8.6% (active). On to `Fc1ccc2nc(-c3cc(-c4ccc5c(c4)OCO5)n[nH]3)[nH]c2c1`, for which the growth was 35.6%. `CC(=O)c1c(C)[nH]c(-c2nc3ccc(N4CCN(C)CC4)cc3[nH]2)c1-c1ccc2c(c1)OCCO2`: the growth is 1.99% (active). Consider `COc1cc2nc(Cl)nc(Nc3cccc(C(=O)/C=C/c4ccc(Br)cc4)c3)c2cc1OC`, for which the growth was 76.6%. `COc1c(N)c2c(c([N+](=O)[O-])c1OC)C(=O)OC2`: the growth is 98.7%. For `N#C/C(=C\c1ccc(-c2cccc(C(F)(F)F)c2)o1)c1nc(-c2ccco2)cs1`, the growth is 82.2%. Regarding `C=C(C)[C@@H]1CC[C@]2(CN)CC[C@]3(C)[C@H](CC[C@@H]4[C@@](C)(CCCN)[C@H](C(=C)C)CC[C@]43C)[C@@H]12`, the growth is 79.8%. For the molecule `Nc1ccccc1NC(=O)c1ccc(CN2CCC/C(=C\c3ccccn3)C2=O)cc1`, the growth is 15.5%. As for `O=c1c2sc3ncc(Br)cc3c2ncn1-c1cccc(Cl)c1`, the growth was 16.4%. In the case of `CCN1CCN(C(=O)[C@]23CCC(C)(C)C[C@@H]2C2=CC[C@@H]4[C@@]5(C)C/C(=C/c6ccncc6)C(=O)C(C)(C)[C@@H]5CC[C@@]4(C)[C@]2(C)CC3)CC1`, the growth is 25%. As for `Cc1ccc(-c2nc([P+](c3ccccc3)(c3ccccc3)c3ccccc3)c(N3CCOCC3)o2)cc1`, the growth is 0.0247% (active). `CCCCn1c(-c2ccc(O)cc2)cn2c3c(=O)[nH]c(=O)n(C)c3nc12`: the growth is 53.2%. On the same count and under the same terms, to `CN(C)CCCC1(c2ccc(F)cc2)OCc2cc(-c3ccc(C(F)(F)F)nc3)ccc21` (centres undefined) belongs 41.7%; to `Nc1c2c(nc3ccc(Cl)cc13)CC(c1ccc(O)cc1)CC2=O` (centres undefined), 30.5%. As for `N#Cc1c(-c2ccco2)nc2c(c(-c3ccccc3)nn2-c2ccccc2)c1-c1ccc(O)cc1`, the growth is 71.1%. On to `COc1ccc(OC)c(-c2c(C#N)c(-c3ccco3)nc3c2c(-c2ccccc2)nn3-c2ccccc2)c1`, for which the growth was 84.5%. Same read-out and setting: in the case of `N#CC1=C(N)Oc2c(c(N)nn2-c2ccccc2)C1c1ccc(Cl)cc1` (centres undefined) it was 77.3%; in that of `O=C(O)c1cccc2c1Cc1cc([N+](=O)[O-])ccc1-2`, 83.5%; in that of `CCN1CCN(C(=O)[C@]23CCC(C)(C)C[C@H]2C2=CC[C@@H]4[C@@]5(C)CC/C(=N/O)C(C)(C)[C@@H]5CC[C@@]4(C)[C@]2(C)CC3)CC1`, 59.3%.

For `Cc1ccc(NC2CC(=O)N(c3c(C)cc(C)cc3C)C2=O)c(C)c1` (centres undefined), the growth was 105%. Same read-out and setting: in the case of `NCCNc1nc(-c2ccccc2)nc2nc(-c3ccccc3)oc12` it was 61.9%. On to `CCCCCC1CCCCN1C(=O)OCC` (centres undefined), for which the growth is 88.4%. The same measure, in the same setting: to `COc1ccc(-c2cc(/C=C/C(=O)c3ccc(N)cc3)[nH]n2)cc1` belongs -0.764% (active); to `COc1ccc2nc(-c3cc(-c4cc(OC)c(OC)c(OC)c4)n[nH]3)[nH]c2c1`, -2.76% (active). On the same count and under the same terms, to `COc1ccc(/C=C(\C#N)c2cc3ccccc3n2S(C)(=O)=O)cc1` belongs 73.1%; to `CC1c2ccccc2N(S(=O)(=O)c2ccccc2)C1C` (centres undefined), 86%; to `CC1(C)CC[C@]2(C(=O)NCCNCCN)CC[C@]3(C)C(=CC[C@@H]4[C@@]5(C)CCC(=O)C(C)(C)[C@@H]5CC[C@]43C)[C@@H]2C1`, 69.8%.

For the molecule `C=C(C)[C@@H]1CC[C@]2(C)[C@H](CC[C@@H]3[C@H]4[C@H]5OC[C@@]4(CCC5(C)C)CC[C@]32C)[C@@]1(C)CCCN`, the growth was 95.2%. Consider `COc1cc2nc(Cl)nc(Nc3cccc(C(=O)/C=C/c4ccc(F)cc4)c3)c2cc1OC`, for which the growth was 88.3%.

For `CC[C@H](CC[C@@H](C)[C@H]1CC[C@H]2[C@@H]3/C(=C/c4cccnc4)C(=O)C4=CC(=O)CC[C@]4(C)[C@H]3CC[C@]12C)C(C)C`, the growth was 110%. With `COc1ccc(CCN2C(=O)C(C)(C)SC2=S)cc1OC`, the growth is 76.8%. As to `C=C(C)[C@@H]1CC[C@]2(C(=O)N3CCN(C)CC3)CC[C@]3(C)[C@H](CC[C@@H]4[C@@]5(C)C/C(=C/c6ccc(C(F)(F)F)cc6)C(=O)C(C)(C)[C@@H]5CC[C@]43C)[C@@H]12`, the growth was 80.7%. Same read-out and setting: to `Cc1nc([P+](c2ccccc2)(c2ccccc2)c2ccccc2)c(Sc2sc(-c3ccccc3)nc2[P+](c2ccccc2)(c2ccccc2)c2ccccc2)o1` belongs -3.87% (active); to `O=C1NC(=Nc2ccc(S(=O)(=O)Nc3nccs3)cc2)S/C1=C\c1coc2ccccc2c1=O`, 55.9%. For the molecule `Cc1ccc(Sc2sc(-c3ccccc3)nc2[P+](c2ccccc2)(c2ccccc2)c2ccccc2)cc1`, the growth is -3.74% (active). On to `Clc1ccccc1-c1nc(Nc2nc3ccccc3s2)nc(C(Cl)(Cl)Cl)n1`, for which the growth is 58.2%.
